PubChem BioAssay (NCATS)
Inconclusive results are not listed. Unmarked numbers belong to inactive results. The source made the active and inactive calls. The call rests on the fitted dose curve; in most records, active means well fitted cell-killing curve with a large enough effect; inconclusive means small, poorly fitted or top-dose-only effect, or effect the other way; inactive means flat fitted curve, though single readings scatter.

Assay: qHTS of pediatric cancer cell lines to identify multiple opportunities for drug repurposing: Confirmatory screen for Rh18 cells (AID 1347125); further: nearly all actives have a fitted effect of over 55% in size
Conditions: Rh18 rhabdomyosarcoma cells, viability; series mostly up to 45.9 µM; activity change, negative = cytotoxic: at the top concentration
Excerpt: Drug repurposing or repositioning has been offered as a strategy for drug development in oncology programs. This approach has special potential for childhood cancers and other rare or orphan diseases, where the expected return on new drug development has been a disincentive to pharmaceuticals.
In this project we exploit the poly-pharmacology of drugs to discover new indications via phenotypic screening of a panel of 19 well-characterized cell lines derived from solid tumors seen in children and adolescents. The goal is to identify approved drugs with previously unrecognized anticancer properties that has the potential to reveal new mechanisms and biological processes involved in carcinogenesis or drug resistance. We employed a titration-based paradigm (quantitative high-throughput screening or qHTS), where all compounds were tested at multiple concentrations for their effect on cell viability. Concentration-response curves (CRCs) were derived directly from the primary screen, and both potency and efficacy values were used to identify compounds with robust bioactivity profiles. We screened the NIH Chemical Genomics Center (NCGC) Pharmaceutical Collection (NPC) and Mechanism Interrogation Plate (MIPE) small molecule collections of approved and investigational compounds against these cell lines; and measured metabolically active cells after 48 hours of compound treatment as a proxy for cell viability.
Assay Submitter: Nathalia J. Martinez, National Center for Advancing Translational Sciences, National Institutes of Health, Rockville, MD, USA; email: natalia.martinez@nih.gov
[1] Shen, M et al. Quantitative high-throughput phenotypic screening of pediatric cancer cell lines identifies multiple opportunities for drug repurposing. Oncotarget 2017 Dec 19;9(4):4758-4772. PMID 29435139.
The cells were obtained from University of North Carolina (UNC), Pediatric Preclinical Testing Program (PPT), and Coriell Institute (CI).
qHTS cell viability assay:
Cells were assayed in growth media at a density of 500-1,000 cells/well. Five microliters of cells were dispensed into 1,536-well, white, solid-bottom, TC-treated plates (Greiner Bio One) using a multidrop dispenser and incubated at 37 degrees C, 5% CO2, under a humidified atmosphere for 5 hours. Twenty-three nanoliters of compounds and controls (neutral control DMSO or positive control bortezomib at final concentration of 2.3 µM) were subsequently transferred by Kalypsys pintool. For primary screens, the MIPE collection was tested at 11-point dilutions (final concentrations range from 0.78 nM to 46 µM) and the NPC collection at 8-point dilutions (final concentrations range from 0.59 nM to 46 µM). Compounds tested in follow-up screens were assayed at 11-point dilutions. Cells were incubated for 48 hours, followed by addition of 3 µL of CellTiter-Glo (Promega). After a 15 min incubation at room temperature, samples were analyzed for luminescence intensity using a ViewLux High-throughput CCD imager equipped with clear filters.
On the % scale 0 is the no-effect control and ±100 the full control effect; potency means the concentration at half of the fitted maximal effect.

Compound	Potency	activity change, negative = cytotoxic
CC1=C(O)C(=O)C=C2C1=CC=C1[C@@]2(C)CC[C@@]2(C)[C@@H]3C[C@](C)(C(=O)O)CC[C@]3(C)CC[C@]12C	2.33 µM (active)	
O=c1[nH]c2ccc(Cl)cc2c(N[C@@H]2CN3CCC2CC3)c1-c1nc2ccccc2[nH]1	26.1 µM (active)	
O=C(O)CCCOc1ccc(Cl)cc1Cl		-17.2% [at 95.5 µM]
O=C(N[C@H]1CN2CCC1CC2)c1ccc(Cl)cc1		3.87%
CC(C)N[C@@H]1CCn2c(=O)[nH]c3cccc(c32)[C@@H]1O		4.7%
CC=C(C)C(=O)O[C@H]1C(C)=C2[C@@H]3OC(=O)[C@@](C)(O)[C@@]3(O)[C@@H](OC(=O)CCC)C[C@](C)(OC(C)=O)[C@@H]2[C@@H]1OC(=O)CCCCCCC		16.1%
CC(C)[C@]12O[C@@H]1[C@@H]1O[C@]13[C@]1(O[C@H]1C[C@@H]1C4=C(CC[C@@]13C)C(=O)OC4)[C@H]2O	0.0827 µM (active)	
COc1cc([C@@H]2c3cc4c(cc3[C@@H](O)C3COC(=O)C32)OCO4)cc(OC)c1O (stereo partly specified)		-4.08%
C[C@@]12OC(=O)[C@]1([C@@H](O)[C@@H]1C=CCCC1)NC(=O)[C@H]2CCCl	1.17 µM (active)	
Cc1[nH]nc2ccc(-c3cncc(OC[C@@H](N)Cc4c[nH]c5ccccc45)c3)cc12	4.65 µM (active)	
C[C@@H]1CC[C@@]2(OC1)O[C@H]1C[C@H]3[C@@H]4CC=C5C[C@@H](O[C@@H]6O[C@H](CO)[C@@H](O[C@@H]7O[C@@H](C)[C@H](O)[C@@H](O)[C@@H]7O)[C@H](O)[C@@H]6O[C@@H]6O[C@@H](C)[C@H](O)[C@@H](O)[C@@H]6O)CC[C@]5(C)[C@@H]4CC[C@]3(C)[C@@H]1[C@H]2C	10.4 µM (active)	
CC=C(C)C(=O)N[C@@H](c1ccccc1)[C@@H](O)C(=O)O[C@H]1C[C@@]2(O)[C@@H](OC(=O)c3ccccc3)[C@@H]3[C@]4(OC(C)=O)CO[C@@H]4C[C@H](O)[C@@]3(C)C(=O)[C@H](OC(C)=O)C(=C1C)C2(C)C		-23%
CC(C)(C)C(O)C(Oc1ccc(Cl)cc1)n1cncn1 (stereo unspecified)		-5.11% [at 95.5 µM]
CC(=O)[O][Hg][c]1ccccc1	4.65 µM (active)	
CC[C@H]1C=CC=CC[C@@H](C)[C@H](O)[C@@](C)(O)C(=O)[C@@H](C)[C@H](O)[C@@H](C)C(=O)[C@@H](C)[C@H](O)[C@@H](C)C=CC(=O)O[C@@H]2[C@@H](C)[C@H](CC1)O[C@]1(CC[C@H](C)[C@H](C[C@@H](C)O)O1)[C@H]2C		-16.2%
O=C(O)COc1nc(Cl)c(Cl)cc1Cl		1.7% [at 95.5 µM]
C[C@]12Cc3cn[nH]c3C[C@@H]1CC[C@@H]1[C@H]2CC[C@@]2(C)[C@H]1CC[C@]2(C)O		-24.7%
CCC(=O)OC1CCC2C3CCC4=CC(=O)CC[C@@]4(C)C3CC[C@]12C (stereo partly specified)		-5.37%
CS(=O)(=O)c1ccc(C(=O)C2C(=O)CCCC2=O)c([N+](=O)[O-])c1		17.6% [at 95.5 µM]
CC[C@@H]1[C@@H](C)O[C@@](O)([C@@H](C)[C@H](O)[C@H](C)[C@H]2OC(=O)C=CC=C[C@@H](C)[C@@H]([C@@H](C)[C@@H](O)[C@H](C)[C@@]3(O)C[C@H](O[C@H]4C[C@H](O)[C@H](O)[C@H](C)O4)[C@H](CC)[C@@H](C)O3)OC(=O)C=CC=C[C@@H]2C)C[C@H]1O[C@H]1C[C@H](O)[C@H](O)[C@H](C)O1		-4.12%
Cc1ccccc1-n1c(Cn2cnc3c(N)ncnc32)nc2cccc(C)c2c1=O		-17.6%
O=C1C(I)=CC(=C(c2cc(I)c(O)c(I)c2)c2ccccc2C(=O)O)C=C1I		-3.05%
CC[C@@]1(O)C(=O)OCc2c1cc1n(c2=O)Cc2cc3ccccc3nc2-1	0.827 µM (active)	
O=[N+]([O-])c1c(Cl)c(Cl)cc(Cl)c1Cl		-12% [at 95.5 µM]
CC(C)(O)C=CC(=O)[C@](C)(O)[C@H]1[C@H](O)C[C@]2(C)[C@@H]3CC=C4[C@@H](C=C(O)C(=O)C4(C)C)[C@]3(C)C(=O)C[C@@]12C	0.147 µM (active)	
C[C@H]1CCCC=CC2C[C@H](O)C[C@@H]2[C@H](O)C=CC(=O)O1 (stereo partly specified)	0.104 µM (active)	
